TGFb SMAD3 inh: TGF-b pathway inhibition; HepG2 CAGA-GFP TGF-b/SMAD3 reporter, GFP fluorescence, 18 h; TGF-beta stimulated, 500 pg/mL final; Potency, µM (series often up to 46.1 µM), usual class: inhibitors; hit rate 1.2% among 410,000; also: nearly all actives have a fitted effect of over 65% in size
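Per well, imaged GFP fluorescence of HEPG2 CAGA-GFP cells gives the signal; cells get compound, then TGF-beta (500 pg/mL final), 18 h at 37 degrees C; %Activity versus -TGF-beta and +DMSO controls.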
HepG2 viability: counter-screen for TGF-b inhibitors: cytotoxicity in HepG2 cells. HepG2 CAGA-GFP viability, ATP luminescence, 18 h. Potency, µM (doses to about 46.1 µM), most hits filed as cytotoxic. hit rate 0.76% among 410,000
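HepG2 CAGA-GFP cells (1000/well, DMEM with 1% FBS) received compound, then TGF-beta at 500 pg/mL final, and were incubated 18 hours at 37 degrees C. Viability was read by CellTiter-Glo luminescence. Media-only wells were set as complete cell-killing and DMSO as no toxicity.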
TDP1 block: inhibitors of human tyrosyl-DNA phosphodiesterase TDP1; Potency, µM (titrated, usually from 130 µM), most hits filed as inhibitors; recombinant TDP1, AlphaScreen DNA substrate cleavage; hit rate 0.28% among 350,000; also: nearly all actives have a fitted effect of over 40% in size
Target sequence (Q9NUW8 whole entry, looked up): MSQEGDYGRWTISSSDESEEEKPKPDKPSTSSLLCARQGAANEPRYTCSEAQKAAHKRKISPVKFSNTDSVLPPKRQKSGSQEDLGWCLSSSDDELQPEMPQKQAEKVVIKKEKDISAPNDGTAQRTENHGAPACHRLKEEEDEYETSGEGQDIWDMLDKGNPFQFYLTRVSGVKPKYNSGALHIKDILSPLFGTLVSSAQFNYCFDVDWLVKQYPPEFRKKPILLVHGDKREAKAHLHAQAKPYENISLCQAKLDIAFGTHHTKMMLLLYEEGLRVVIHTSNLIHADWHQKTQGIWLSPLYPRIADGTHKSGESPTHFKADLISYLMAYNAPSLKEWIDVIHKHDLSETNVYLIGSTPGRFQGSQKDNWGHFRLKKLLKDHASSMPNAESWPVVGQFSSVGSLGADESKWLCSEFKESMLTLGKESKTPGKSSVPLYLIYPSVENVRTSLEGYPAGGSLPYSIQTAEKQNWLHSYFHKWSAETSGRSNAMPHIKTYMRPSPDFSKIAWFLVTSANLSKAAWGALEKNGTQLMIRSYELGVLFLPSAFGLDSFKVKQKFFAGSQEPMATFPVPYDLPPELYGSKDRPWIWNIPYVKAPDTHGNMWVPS
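Tdp1 1 nM final; 15 min RT w/ cpd; substrate 15 nM, 5 min; beads 10 ug/ml, 10 min; AlphaScreen read. Neg ctrl: no enzyme.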
IL1B secr inh: blocks inflammasome-driven IL-1 beta release; THP-1 LPS/ATP IL-1B secretion, AlphaLISA, 16 h; active compounds read low; activity change, % at 57.5 µM; hit rate 4.7% among 360,000; AID 743279; in the data active = activity change below about -50%; inconclusive = mostly about -30% to -49%
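THP-1 cells pretreated 1 hr with compounds (up to 57.5 uM final), then stimulated with LPS (250 ng/mL final) plus ATP (1.25 mM final); secreted IL-1B measured by AlphaLISA after 16 hr, decreased signal indicating inhibition.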
TDP1 cell CPT: DT40-hTDP1 cell growth loss with CPT; Potency, µM (top dose mostly 46.2 µM), actives largely listed as inhibitors; chicken DT40 Tdp1-/-;hTDP1 cells + 20 nM CPT, ATP luminescence, 48 h; hit rate 12% among 420,000; also: nearly all actives have a fitted effect of over 55% in size
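Chicken DT40 Tdp1-/- cells stably complemented with human TDP1 were seeded at 400 cells/well in medium containing 20 nM camptothecin, exposed to pin-transferred compounds, and grown at 37 °C for at least 48 hr. Viability was read as ATP luminescence.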
TDP1 cell noCPT: qHTS for Inhibitors of human tyrosyl-DNA phosphodiesterase 1 (TDP1): qHTS in cells in absence of CPT; DT40 Tdp1-/- hTDP1 cells, no CPT, ATP luminescence, 48 h; Potency, µM (doses to about 46.2 µM), actives largely listed as inhibitors; hit rate 15% among 420,000; AID 686978, 2013; also: nearly all actives have a fitted effect of over 55% in size
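Camptothecin absent (DMSO only). Human TDP1-complemented DT40 knockout cells, 400 cells/well, 37 °C for minimum 48 hr; ATP measured via CellTiter-Glo, 30 min dark incubation, luminescence.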
A number is an active result; n = inactive; u = inconclusive; x = no result shown; [ ] = another dose, or the depositor's remark. Compounds with a hit are over-represented: about 18% of the library has one in this group of screens. Unless noted, calls follow the shape of the dose curve; as a rule, active = well fitted curve in the direction sought with a large enough effect; inconclusive = small, poorly fitted or top-dose-only effect, or another doubt; inactive = no such curve, though single readings can be large; an effect the other way counts as inactive or inconclusive.

SMILES | TGFb SMAD3 inh | HepG2 viability | TDP1 block | IL1B secr inh | TDP1 cell CPT | TDP1 cell noCPT
Cc1noc(C)c1NC(=O)N(C)C[C@H]1Oc2ccc(NC(=O)Cc3ccccc3)cc2C(=O)N([C@H](C)CO)C[C@@H]1C | n | n | n | n | n | n
COc1ccc(C)cc1NC(=O)c1cc(S(=O)(=O)N2CCN(c3cccc(C)c3C)CC2)ccc1F | n | n | n | x | n | n
C[C@H](CO)N1C[C@H](C)[C@H](CN(C)C(=O)Nc2ccc(C(F)(F)F)cc2)Oc2ncc(Br)cc2C1=O | n | n | x | n | u | u
C/C(=N\Nc1ccc([N+](=O)[O-])cc1)c1cccc(N)c1 | n | n | n | n | u | 20.6µM
CCc1ccc(NC(=O)Cn2c(=O)c3cccn3c3ccccc32)cc1 | u | n | n | n | 16.4µM | 4.11µM
Oc1ccc(-c2sc(Nc3ccccc3)n[n+]2-c2ccc(F)cc2)cc1 | n | n | x | n | n | n
Cc1cccc(-c2nnc(SCC(=O)N3c4ccccc4CCc4ccccc43)n2C)c1 | u | n | n | -55.7 | u | 23.1µM
COc1cccc(CNC(=O)CCc2cn(Cc3ccccc3Cl)c3ccccc23)c1 | u | n | n | x | u | 18µM
c1ccc(CCNCC2COc3ccccc3O2)cc1 (stereo not drawn) | n | n | x | n | n | n
Cc1cc(S(=O)(=O)Nc2ccc(C(=O)O)cc2)c(C)c(S(=O)(=O)c2ccc(Cl)cc2)c1 | n | n | n[12.3 µM] | x | n | n
CC(=O)N1N=C(c2ccc(C)cc2)CC1c1ccco1 (stereo not drawn) | n | n | n | n | n | u
NC(=O)N/N=C/c1c(O)ccc2oc3c(c12)CCCC3 | 10µM | n | n | -98.0 | u | u
COC(=O)[C@H]1[C@@H]2C[C@H]3c4[nH]c5ccccc5c4CCN3C[C@@H]2CC[C@@H]1O | x | x | n | x | n | n
COc1ccc(/C=C/C(=O)NCC(=O)N=Nc2c(O)[nH]c3ccc([N+](=O)[O-])cc23)cc1 | n | n | 50µM | n | n | n
COc1cc(CNc2ncnc3c2ncn3[C@H]2CN(Cc3ccc(F)cc3)C[C@@H](CO)O2)cc(OC)c1OC | n | n | x | n | 21µM | u
COc1cccc(/C(O)=C2/C(=O)C(=O)N(c3cc(C)on3)C2c2cccs2)c1 (stereo not drawn) | n | n | n | n | u | 3.7µM
Cc1ccc(Cc2c(C)nc3nc(SCC(=O)NC(C)c4ccccc4)nn3c2C)cc1 (stereo not drawn) | n | n | n | x | u | u
COc1cc(CNc2ccc3[nH]c(=O)[nH]c3c2)cc(Br)c1OCc1ccc(F)cc1 | u | n | n | x | 7.3µM | 15µM
Cc1ccc(Cl)cc1NC(=O)Nc1cn(CC(C)C)c(=O)c2ccccc12 | n | n | n | x | n | n
Cc1ccc(C2=NN(C(=O)CCCC(=O)O)C(c3ccco3)C2)cc1 (stereo not drawn) | n | n | n | n | n | n
Clc1cccc(Cl)c1/C=C/c1nc2ccccc2[nH]1 | u | n | n | n | u | 16µM
Cc1ccc2c(c1)c(=O)c1ccccc1n2CCCC(=O)Nc1ccc(C)c(F)c1 | 6.31µM | n | n[12.3 µM] | x | u | u
COc1ccccc1/C=c1/[nH]c(=O)/c(=C\c2ccccc2OC)[nH]c1=O | u | n | x | x | u | u
Cn1ccc(/C=N/N=C2/NC(=O)CS2)n1 | n | n | x | n | n | n
O=C1NC(c2ccc3c(c2)OCO3)Nc2ccccc21 (stereo not drawn) | n | n | n | n | 23.1µM | 16.4µM
COc1cc(/C=C/C(=O)c2ccc(O)cc2O)ccc1O | x | x | n | x | x | x
COc1ccc(N=c2oc3c(OC)cccc3cc2C(=O)NCc2ccco2)c(OC)c1 | n | n | n | n | u | 13µM
COc1ccc(OCCN2C(=O)c3ccccc3C2=O)c([N+](=O)[O-])c1 | n | n | n | n | n | n
N=C1SC(CC(=O)Nc2ccc([N+](=O)[O-])cc2)C(=O)N1c1ccccc1 (stereo not drawn) | u | n | n | -73.2 | n | u

Assay outcomes (PubChem)
